# Records with an inconclusive call do not appear. Active and inactive are the calls of the source. Calls come from the whole dose curve; as a rule, active = well fitted cell-killing curve with a large enough effect; inconclusive = small, poorly fitted or top-dose-only effect, or effect the other way; inactive = no such curve, though single readings can be large or run the other way.
# Assay: Quantitative High-Throughput drug screen in 47 multiple myeloma cell lines against the NCATS MIPE library collection: UTMC2_PLB cell viability assay (AID 1919868); note: nearly all actives have a fitted effect of over 55% in size
# Details: CellTiter-Glo ATP luminescence, 48 h; viability (% of DMSO control): at 45.8 µM (top of the series)
# Procedure, shortened: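 MIPE 4.0 approved/investigational drugs; 500 cells/well; 48 h 37 °C humidified 5% CO2; CTG luminescence readout; DMSO = 100%, media = 0% viability.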
# Potency is the fitted concentration of half-maximal effect.
row,SMILES,Potency
1,COc1ccccc1[C@H](c1cccc2ccccc12)[C@@](C)(C#N)C(=O)N1CCC(c2cccc(C(F)(F)F)c2)CC1,5.26 µM (active)
2,CCc1cncnc1N1CCN(Cc2nc3ccc(C(F)(F)F)cc3[nH]2)CC1,18.7 µM (active)
3,COc1ccc(-c2ccc3c(N4CCOC[C@H]4C)nc(N4CCOC[C@H]4C)nc3n2)cc1CO,0.001 µM (active)
